In all, about 310,000 compounds went through this assay and about 14,000 (4.5%) showed an effect of 50% or more. The effect is printed as a negative number. The sample as a whole holds a higher share of strong results than the screen did.
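Also: peak tail current of the secondary pulse compared with the same well before compound.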

Sequence of human ether-à-go-go-related gene (hERG) potassium channel (Q12809 whole entry, looked up): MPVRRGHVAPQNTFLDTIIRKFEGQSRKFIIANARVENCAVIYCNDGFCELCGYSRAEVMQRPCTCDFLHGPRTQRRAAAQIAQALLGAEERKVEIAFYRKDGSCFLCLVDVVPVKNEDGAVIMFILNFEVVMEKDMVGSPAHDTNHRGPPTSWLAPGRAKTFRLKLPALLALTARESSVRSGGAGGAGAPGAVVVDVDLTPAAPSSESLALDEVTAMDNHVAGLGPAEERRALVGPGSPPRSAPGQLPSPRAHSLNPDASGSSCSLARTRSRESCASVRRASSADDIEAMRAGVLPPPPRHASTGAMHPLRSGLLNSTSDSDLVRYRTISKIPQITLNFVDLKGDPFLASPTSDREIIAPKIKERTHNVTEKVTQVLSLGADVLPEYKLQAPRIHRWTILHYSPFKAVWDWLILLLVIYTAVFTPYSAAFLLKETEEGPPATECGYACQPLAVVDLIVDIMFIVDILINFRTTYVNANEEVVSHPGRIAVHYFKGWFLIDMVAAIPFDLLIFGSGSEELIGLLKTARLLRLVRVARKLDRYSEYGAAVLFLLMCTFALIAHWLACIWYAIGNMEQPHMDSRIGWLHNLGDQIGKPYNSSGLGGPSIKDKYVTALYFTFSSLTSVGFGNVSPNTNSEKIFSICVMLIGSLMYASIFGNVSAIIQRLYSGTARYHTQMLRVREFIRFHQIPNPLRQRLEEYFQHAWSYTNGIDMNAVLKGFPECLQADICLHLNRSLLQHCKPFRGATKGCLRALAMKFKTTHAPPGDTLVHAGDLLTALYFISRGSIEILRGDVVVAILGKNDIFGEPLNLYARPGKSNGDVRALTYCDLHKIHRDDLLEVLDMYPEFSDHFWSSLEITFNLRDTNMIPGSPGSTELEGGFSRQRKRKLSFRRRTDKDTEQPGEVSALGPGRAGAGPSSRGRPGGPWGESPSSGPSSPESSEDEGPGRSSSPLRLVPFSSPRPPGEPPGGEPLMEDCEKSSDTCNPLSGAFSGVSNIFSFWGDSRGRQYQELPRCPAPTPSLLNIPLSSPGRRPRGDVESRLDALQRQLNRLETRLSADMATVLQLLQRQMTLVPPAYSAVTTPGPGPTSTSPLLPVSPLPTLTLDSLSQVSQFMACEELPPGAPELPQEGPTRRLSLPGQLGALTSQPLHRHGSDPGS

This assay concerns the target human ether-à-go-go-related gene (hERG) potassium channel (human, UniProt Q12809). In words: primary screen, population patch clamp on CHO cells stably expressing hERG; higher = less effect of the substance.
For the compound `O=C(COC(=O)CCc1ccc(S(=O)(=O)N2CCOCC2)cc1)Nc1cccc(Cl)c1`, the “hERG current change (%, negative = inhibition) at 10uM” value amounted to -30.3%.
With `Cc1c(CC(=O)NCC(=O)NCC(=O)O)c(=O)oc2cc3c(cc12)CCC(C)(C)O3` the figure was 12.5%; with `O=C(c1ccc([N+](=O)[O-])s1)N1CCc2ccccc2C1`, 13%.
In the case of `CCn1c(SCC(=O)NCc2ccccc2)nc2ccccc2c1=O`, the “hERG current change (%, negative = inhibition) at 10uM” value is -11.6%.
As to `Cn1c(CCNC(=O)c2ccco2)nc2cc(NC(=O)c3ccco3)ccc21`, the “hERG current change (%, negative = inhibition) at 10uM” value is reported as -14.4%.
As for `CC(=O)Nc1cccc(-c2nc3ccccc3s2)c1`, the figure is -13.4%.
In the case of `CCCCN1C(=O)c2ccc(C(=O)Nc3ccccc3N3CCOCC3)cc2C1=O`, the “hERG current change (%, negative = inhibition) at 10uM” value came to 7.18%.
Consider `CCOCC(=O)Nc1ccc(Br)c(C)c1`, for which the “hERG current change (%, negative = inhibition) at 10uM” value is listed as 4.88%.
As for `Cc1cc(C)cc(N2C(=O)CC(N3CCOCC3)C2=O)c1` (stereo not drawn), the figure is 14.9%; as for `COc1ccc(Cn2nnnc2C(c2ccc(C)cc2)N2CCN(C3CCCC3)CC2)cc1.Cl` (stereo not drawn), -63.8%.
On to `CN1CCN(CCC(=O)N/N=C/c2cc([N+](=O)[O-])ccc2OC(F)F)CC1`, for which the “hERG current change (%, negative = inhibition) at 10uM” value is given as 1.78%.
On to `COc1ccc(N2Cc3ccccc3C2)cc1Cl`, for which the “hERG current change (%, negative = inhibition) at 10uM” value is listed as -59.9%.
As for `O=C(Cn1cnc2ccccc2c1=O)Nc1nnc(SCc2ccc(Cl)cc2)s1`, the figure is 10.9%; as for `O=C(NCc1ccncc1)Nc1cc(Cl)ccc1Cl`, -8.6%.
`NS(=O)(=O)c1cccnc1Nc1c(Cl)cccc1Cl`: the “hERG current change (%, negative = inhibition) at 10uM” value is 10.6%.
With `COc1ccc(C(=O)NCc2ccc3c(c2)CCO3)cc1` the figure was 7.15%.
As for `Cc1cnn(Cc2cccnc2)c1N`, the figure is 8.46%; as for `COc1ccccc1Nc1nc(N)nc(CSC(=S)N2CC(C)CC(C)C2)n1` (stereo not drawn), -9.46%; as for `N#Cc1ccccc1NC(=O)CN1CCN(Cc2ccccc2)CC1`, -60.1%.
On to `N/C(Cc1ccc([N+](=O)[O-])cc1)=N\OC(=O)c1cccc(Br)c1`, for which the “hERG current change (%, negative = inhibition) at 10uM” value was -58%.
As to `CCN1CCN(c2ccc(S(=O)(=O)N3CCOCC3)cc2NC(=O)CC(C)C)CC1`, the “hERG current change (%, negative = inhibition) at 10uM” value amounted to 0.99%.
Take `OCCC1CN(C2CCN(c3ccccc3F)CC2)CCN1Cc1ccccc1` (stereo not drawn): the “hERG current change (%, negative = inhibition) at 10uM” value is on record as -61.8%.
With `CCn1c(SCC(=O)Nc2cc(OC)c(OC)c(OC)c2)nnc1-c1cccs1` the figure was -7.07%; with `COc1cc(CN2CCCC(C(=O)c3sccc3C)C2)cc(Cl)c1O` (stereo not drawn), -53.8%; with `O=C(CCC(=O)NNC(=O)COc1ccc(Br)cc1)NCc1ccccc1`, 19.6%.
With `Cc1cc(C)c(S(=O)(=O)Nc2nccs2)c(C)c1` the figure was 0.875%; with `CCc1nc2ccccc2n1CCC(=O)O.Cl`, -5.88%; with `CCCCn1c(SCC(=O)NC2CC2)nc2ccccc2c1=O`, -4.62%.
With `CCOC(=O)C1CCN(C(=O)c2ccc(OC3CCN(C(=O)CCOC)CC3)cc2)CC1` the figure was 8.91%; with `CC1(c2ccccc2)NC(=O)N(CC(=O)Nc2nnc(C3CC3)s2)C1=O` (stereo not drawn), 12.1%; with `Cc1ccccc1C(OCC(O)CN1CCC(C(N)=O)CC1)c1ccccc1` (stereo not drawn), -59.3%.
Regarding `Cc1cccc(C)c1NC(=O)CNc1ccccc1`, the “hERG current change (%, negative = inhibition) at 10uM” value is reported as 5.02%.
As for `CCCNC(=O)c1cccc(COCC(F)(F)F)c1`, the figure is -2.57%.
For the compound `CCC1CCCCN1CCCNC(=O)CSc1nc2nc(C)c(Cc3ccc(C)cc3)c(C)n2n1` (stereo not drawn), the “hERG current change (%, negative = inhibition) at 10uM” value is -47.8%.
`CC(NCc1cc(Br)ccc1OCC(N)=O)C12CC3CC(CC(C3)C1)C2.Cl` (stereo not drawn): the “hERG current change (%, negative = inhibition) at 10uM” value is reported as -55.8%.
As for `CC1(C)CC(=O)c2c(O)cc(OCc3ccc([N+](=O)[O-])cc3)cc2O1`, the figure is 15.1%; as for `O=C(NCCNC(=O)c1ccc([N+](=O)[O-])cc1)c1ccncc1`, 12%.
For the compound `O=C(NC1CCN(Cc2ccccc2)CC1)c1c(F)cccc1F`, the “hERG current change (%, negative = inhibition) at 10uM” value worked out at -24.4%.
Regarding `COC(=O)c1c(C(=O)OC)c(-c2ccc(F)cc2)n2c1CS(=O)C2` (stereo not drawn), the “hERG current change (%, negative = inhibition) at 10uM” value is given as 26.7%.
As for `O=C(c1cc(-c2ccccc2)on1)N1CCN(Cc2ccc3c(c2)OCO3)CC1`, the figure is -50.1%.
With `CC(O)CN(Cc1ccc(Cl)cc1)CC(C)O` (stereo not drawn) the figure was 7.61%; with `Brc1ccccc1OCCCCN1CCCCC1`, -39.1%; with `COc1ccc(CN2CCOCC2)cc1`, 10.7%.
As to `CCC(=O)N1C(Cc2ccccc2)COC1(C)C` (stereo not drawn), the “hERG current change (%, negative = inhibition) at 10uM” value is reported as -73.4%.
With `CCOc1nc(-c2ccccc2O)nc2ccccc12` the figure was 2.42%; with `CCc1ccc(S(=O)(=O)Nc2cccc(-c3ccc4nnc(C)n4n3)c2)s1`, -11.6%.
As to `Cn1c(SCC(=O)N2CCCC2)nnc1-c1cccs1`, the “hERG current change (%, negative = inhibition) at 10uM” value worked out at 4.73%.
As for `CCOC(=O)c1c(C)n(CC(O)CN(CC)CC)c2cc(Br)c(OC)cc12.Cl` (stereo not drawn), the “hERG current change (%, negative = inhibition) at 10uM” value was -26.9%.
In the case of `Cc1ccc(S(=O)(=O)N(Cc2ccccc2)c2ccccc2C(=O)N2CCCCC2)cc1`, the “hERG current change (%, negative = inhibition) at 10uM” value is given as -28.6%.
Take `COc1ccc(C(=O)N2CCN(c3cccc(Cl)c3)CC2)cc1S(=O)(=O)NC1CC1`: the “hERG current change (%, negative = inhibition) at 10uM” value is listed as -63.5%.
With `Cc1ccc2c(c1)N(CC(=O)N1CCCCC1)C(=O)C(C)O2` (stereo not drawn) the figure was 11.9%; with `CCC(=O)c1ccc(N2CCN(C(=O)c3cccc(F)c3)CC2)c(F)c1`, -41.6%; with `Cc1cc(N2CCN(c3ccccn3)CC2)n2cc(-c3ccccc3)nc2n1`, -72.3%.
Turning to `Cc1ccc(-c2noc(CN3CCN(C(c4ccccc4)c4ccccc4)CC3)n2)cc1`, the “hERG current change (%, negative = inhibition) at 10uM” value is recorded as 7.84%.
In the case of `NC(=O)c1oc2ccc(Cl)cc2c1NC(=O)CN1CCOCC1`, the “hERG current change (%, negative = inhibition) at 10uM” value came to -9.08%.
As for `NC(=O)c1ccc(N=Cc2ccc([N+](=O)[O-])s2)cc1`, the figure is 8.6%; as for `CC(=O)N/C(=C/c1ccc(OC(F)F)cc1)C(=O)O`, 3.4%; as for `O=C(CN1CCN(Cc2ccc3c(c2)OCO3)CC1)Nc1ccc(F)cc1`, -81.7%.
As to `CCCCOc1cc(C(=O)NCCN(CC)CC)c2ccccc2n1`, the “hERG current change (%, negative = inhibition) at 10uM” value is recorded as -65.9%.
Regarding `O=C(N/N=C/c1ccoc1)c1cccc([N+](=O)[O-])c1`, the “hERG current change (%, negative = inhibition) at 10uM” value is 9.75%.
As for `CCN(CC)C(=O)c1ccc(NC(=O)c2ccc(N3CCCC3=O)cc2)cc1`, the figure is 5.47%; as for `OCCC#Cc1ccc(CN2CCN(Cc3ccccc3)C(CCO)C2)cc1` (stereo not drawn), -15%; as for `CC1CCCC(NC(=O)CSc2ccc(F)cc2)C1C` (stereo not drawn), 18.7%.
As for `CCCn1ncc(CN2CCN(Cc3ccsc3)C(CCO)C2)c1C` (stereo not drawn), the figure is -5.55%; as for `COc1cccc(C(=O)NC2CC3CCCC(C2)N3CC(=O)Nc2ccccc2)c1.Cl` (stereo not drawn), -54.4%.
As for `CC1Cc2ccccc2N1C(=S)NC(=O)c1ccco1` (stereo not drawn), the figure is 16.2%; as for `COc1ccc2[nH]c3c(c2c1)CCNC3C.Cl` (stereo not drawn), 14.7%.
Take `CCOc1ccccc1C1CC(=O)NC(SCC(=O)Nc2nccs2)=C1C#N` (stereo not drawn): the “hERG current change (%, negative = inhibition) at 10uM” value is reported as -0.586%.
As for `Cc1ccccc1C1=NC(C(F)(F)F)(C(F)(F)F)c2c(n(C)c(=O)n(C)c2=O)N1`, the figure is 3.5%; as for `N/C(=N\OC(=O)c1ccc(Cl)c(Cl)c1)c1ccccn1`, 3.76%.
As for `O=C(CSc1nnc(-c2cccs2)n1CC1CCCO1)N1CCCC1` (stereo not drawn), the figure is -14.4%; as for `CC(=O)N1CCN(c2ccc(NC(=O)c3cccc([N+](=O)[O-])c3)cc2)CC1`, -3.59%.
In the case of `O=C(Cc1ccc(S(=O)(=O)N2CCCC2)s1)N1CCOCC1`, the “hERG current change (%, negative = inhibition) at 10uM” value is recorded as -0.493%.
`Cc1ccccc1N1CCN(C2CCCN(C(=O)c3cnsn3)C2)CC1` (stereo not drawn): the “hERG current change (%, negative = inhibition) at 10uM” value is -58.2%.
With `CCN(CC)S(=O)(=O)c1ccc(N2CCN(CCO)CC2)nc1` the figure was -3.97%; with `CC(C)Cc1nnc(NC(=O)CN2C(=O)NC3(CC(C)CC(C)(C)C3)C2=O)s1` (stereo not drawn), -20.5%.
With `O=C(CSc1cccc(C(F)(F)F)c1)Nc1cc(S(=O)(=O)N2CCCC2)ccc1Cl` the figure was -5.28%; with `COCC(C)NC(=O)CSc1nc2nn(-c3ccccc3)c(=O)c-2c2n1CCCCC2` (stereo not drawn), 8.5%.
With `COc1ccccc1NC(=O)C(C)OC(=O)Cc1n[nH]c(=O)c2ccccc12` (stereo not drawn) the figure was 9.99%.
Take `CS(=O)(=O)Nc1ccc(C(=O)NCCc2ccccc2)cc1`: the “hERG current change (%, negative = inhibition) at 10uM” value is -69.6%.
With `Cc1ccccc1-c1nc2cc(N)ccc2o1` the figure was -15.6%.
As for `CN(C)CCNC(=O)/C(=C/c1ccc(-c2cccc(Cl)c2)o1)NC(=O)c1ccccc1`, the “hERG current change (%, negative = inhibition) at 10uM” value is reported as -72%.
In the case of `Cc1nn(C)c(C)c1CNC(=O)Nc1cccc(Cl)c1C`, the “hERG current change (%, negative = inhibition) at 10uM” value is 1.35%.
`CCN(Cc1ccncc1)C(=O)c1cccs1`: the “hERG current change (%, negative = inhibition) at 10uM” value is reported as 2%.
Take `Cc1cc2c(cc1S(=O)(=O)CCC(=O)Nc1cccc(C(F)(F)F)c1)OCC(=O)N2`: the “hERG current change (%, negative = inhibition) at 10uM” value is -54%.
With `Clc1ccc(-c2csc(N/N=C/c3cccnc3)n2)c(Cl)c1` the figure was -11.9%; with `COCCNC(=O)c1onc(CSc2ccc(F)c(F)c2)c1C(=O)NCCOC`, -25.5%.

Source of the values: article PMC4336329 (PLoS ONE, 2015).
